The source of these data is PubChem BioAssay (NCI).

Compounds without any hit were thinned out: in the full panel of roughly 79,000, 15% have a hit. Values without a mark were called inactive. The source made the active and inactive calls. No stated cut-off is given here; in the data, active means growth inhibition above about 70%; inactive means the rest.

Assay [1] can be described thus: NCI Yeast Anticancer Drug Screen. Data for the rad50 strain (AID 155).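 Further: 0% = growth of vehicle-only cultures of the same strain.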 Conditions: S. cerevisiae rad50 strain growth inhibition, active compounds read high. In short, it runs like this: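 Growth of the mutant yeast was measured after compound exposure and referenced to vehicle-treated cultures.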
A short description of assay [2]: NCI Yeast Anticancer Drug Screen. Data for the mec2-1 strain (AID 157). Conditions: S. cerevisiae mec2-1 strain, active compounds read high. In short, it runs like this: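 Readout is yeast growth inhibition, normalised to vehicle-treated controls, in the mec2-1 strain exposed to compound.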
Assay [3] is described as follows: NCI Yeast Anticancer Drug Screen. Data for the sgs1 mgt1 strain (AID 161).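 Further: 0% = growth of cultures given vehicle only.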 Conditions: S. cerevisiae sgs1 mgt1 strain, active compounds read high. The procedure, abridged:
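Yeast cells carrying a defined DNA-repair defect were exposed to test compounds. Growth inhibition was measured relative to vehicle-treated controls.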

Assay [4] is described as follows: NCI Yeast Anticancer Drug Screen. Data for the cln2 rad14 strain (AID 165).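 Further: 0% = growth equal to vehicle treated cultures.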 Conditions: S. cerevisiae cln2 rad14 strain, active compounds read high. In short, it runs like this:
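Relative to vehicle controls, growth inhibition of compound-treated cln2 rad14 yeast was recorded.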

The nature of assay [5]: NCI Yeast Anticancer Drug Screen. Data for the bub3 strain (AID 167). Conditions: S. cerevisiae bub3 mutant strain, active compounds read high. In short, it runs like this: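 Whole-cell yeast assay. The mutant strain was incubated with compounds, and growth inhibition was determined by comparison with vehicle-treated cells.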
The nature of assay [6]: NCI Yeast Anticancer Drug Screen. Data for the mlh1 rad18 strain (AID 175). Conditions: S. cerevisiae mlh1 rad18 strain growth inhibition, active compounds read high. The procedure, abridged:
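Test agents were incubated with a yeast strain of defined genotype (DNA damage repair defect). Inhibition of growth was derived by comparison with vehicle-exposed cultures.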

[7] abbreviates: at 5.0 µM (retest, dose inferred, filed as 0.5).
Setting [8] is: at 50.0 µM (retest, dose inferred, filed as 5.0).

Take `Cc1ccc(NC(=O)Oc2ccc(OC(=O)Cc3ccccc3)cc2)cc1NC(=O)Oc1ccc(OC(=O)Cc2ccccc2)cc1`: the growth inhibition in assay [1] (setting [7]) was 10%; in assay [1] (setting [8]), 97% (active); in assay [1] (at 50.0 µM) it was 99.2% (active); in assay [2] (setting [7]), 43%; in assay [2] (setting [8]), 94% (active); in assay [2] (at 50.0 µM), 99.4% (active). For the same molecule, the growth inhibition in assay [3] (setting [7]) is 2%; in assay [3] (setting [8]), 89% (active); in assay [3] (at 50.0 µM) it was 99.2% (active); in assay [4] (setting [7]), 10%; in assay [4] (setting [8]) it was 93% (active); in assay [4] (at 50.0 µM), 98.2% (active). Also, the growth inhibition is 15% in assay [5] (setting [7]); 98% (active) in assay [5] (setting [8]); 99% (active) in assay [5] (at 50.0 µM); 2% in assay [6] (setting [7]); 98% (active) in assay [6] (setting [8]); 99.1% (active) in assay [6] (at 50.0 µM).

As to `Cc1c2ccccc2c(C)n2c1nc1cc(Cl)c(Cl)cc12`, the growth inhibition is 12% in assay [1] (setting [7]); 95% (active) in assay [1] (setting [8]); 86.2% (active) in assay [1] (at 50.0 µM); 7% in assay [2] (setting [7]); 93% (active) in assay [2] (setting [8]); 91.3% (active) in assay [2] (at 50.0 µM). The growth inhibition was 26% in assay [3] (setting [7]); 45% in assay [3] (setting [8]); 89.3% (active) in assay [3] (at 50.0 µM); 27% in assay [4] (setting [7]); 95% (active) in assay [4] (setting [8]); 87.1% (active) in assay [4] (at 50.0 µM). Moreover, the growth inhibition is 18% in assay [5] (setting [7]); 97% (active) in assay [5] (setting [8]); 89.9% (active) in assay [5] (at 50.0 µM); 23% in assay [6] (setting [7]); 96% (active) in assay [6] (setting [8]); 85.6% (active) in assay [6] (at 50.0 µM).

With `O=C(NCCCN1CC2CCCC2C1)C(C1CCCCC1)C1CCCCC1` (stereo not given), the growth inhibition was -5% in assay [1] (setting [7]); 94% (active) in assay [1] (setting [8]); 99.6% (active) in assay [1] (at 50.0 µM); -12% in assay [2] (setting [7]); 76% (active) in assay [2] (setting [8]); 99.5% (active) in assay [2] (at 50.0 µM). The growth inhibition in assay [3] (setting [7]) was -9%; in assay [3] (setting [8]), 92% (active); in assay [3] (at 50.0 µM), 99.5% (active); in assay [4] (setting [7]) it was 0%; in assay [4] (setting [8]) it was 98% (active); in assay [4] (at 50.0 µM), 99.2% (active). The growth inhibition in assay [5] (setting [7]) was -22%; in assay [5] (setting [8]), 99% (active); in assay [5] (at 50.0 µM) it was 99.5% (active); in assay [6] (setting [7]), -3%; in assay [6] (setting [8]), 96% (active); in assay [6] (at 50.0 µM) it was 99.5% (active).

Take `O=S1OCCS1` (stereo not given): the growth inhibition was 10% in assay [1] (setting [7]); 87% (active) in assay [1] (setting [8]); 98.8% (active) in assay [1] (at 50.0 µM); 4% in assay [2] (setting [7]); 90% (active) in assay [2] (setting [8]); 99% (active) in assay [2] (at 50.0 µM). Moreover, the growth inhibition in assay [3] (setting [7]) was 11%; in assay [3] (setting [8]), 87% (active); in assay [3] (at 50.0 µM), 98.5% (active); in assay [4] (setting [7]), -3%; in assay [4] (setting [8]) it was 74% (active); in assay [4] (at 50.0 µM) it was 97.4% (active). Moreover, the growth inhibition was -1% in assay [5] (setting [7]); 92% (active) in assay [5] (setting [8]); 99.2% (active) in assay [5] (at 50.0 µM); 7% in assay [6] (setting [7]); 95% (active) in assay [6] (setting [8]); 98.7% (active) in assay [6] (at 50.0 µM).

With `Cn1c(=O)c2c(nc([N+](=O)[O-])n2C)n(C)c1=O`, the growth inhibition in assay [1] (setting [7]) is 2%; in assay [1] (setting [8]) it was 48%; in assay [1] (at 50.0 µM), 74.6% (active); in assay [2] (setting [7]) it was 9%; in assay [2] (setting [8]), 39%; in assay [2] (at 50.0 µM), 63.8%. The growth inhibition in assay [3] (setting [7]) is 4%; in assay [3] (setting [8]) it was 39%; in assay [3] (at 50.0 µM), 76.9% (active); in assay [4] (setting [7]) it was -2%; in assay [4] (setting [8]) it was 18%; in assay [4] (at 50.0 µM) it was 45.6%. Moreover, the growth inhibition in assay [5] (setting [7]) is 12%; in assay [5] (setting [8]), 75% (active); in assay [5] (at 50.0 µM) it was 79.3% (active); in assay [6] (setting [7]), 0%; in assay [6] (setting [8]), 41%; in assay [6] (at 50.0 µM), 68%.

Turning to `OCC1(O)OCC(O)C(O)C1O` (stereo not given), the growth inhibition in assay [1] (setting [7]) was -3%; in assay [1] (setting [8]), 72% (active); in assay [1] (at 50.0 µM), 74.7% (active); in assay [2] (setting [7]) it was -2%; in assay [2] (setting [8]), 68%; in assay [2] (at 50.0 µM), 80% (active). Further, the growth inhibition is 0% in assay [3] (setting [7]); 60% in assay [3] (setting [8]); 72.7% (active) in assay [3] (at 50.0 µM); 7% in assay [4] (setting [7]); 29% in assay [4] (setting [8]); 58.8% in assay [4] (at 50.0 µM). The growth inhibition in assay [5] (setting [7]) is 1%; in assay [5] (setting [8]), 69%; in assay [5] (at 50.0 µM), 72.1% (active); in assay [6] (setting [7]), -1%; in assay [6] (setting [8]) it was 81% (active); in assay [6] (at 50.0 µM), 79.5% (active).

As to `COc1cc(/C=C2\CC(C)C/C(=C\c3ccc(O)c(OC)c3)C2=O)ccc1O` (stereo not given), the growth inhibition in assay [1] (setting [7]) is 84% (active); in assay [1] (setting [8]), 83% (active); in assay [1] (at 50.0 µM), 74.5% (active); in assay [2] (setting [7]) it was 91% (active); in assay [2] (setting [8]) it was 89% (active); in assay [2] (at 50.0 µM) it was 83.6% (active). Besides, the growth inhibition in assay [3] (setting [7]) is 92% (active); in assay [3] (setting [8]) it was 90% (active); in assay [3] (at 50.0 µM), 77.7% (active); in assay [4] (setting [7]), 70% (active); in assay [4] (setting [8]) it was 89% (active); in assay [4] (at 50.0 µM), 81.6% (active). Moreover, the growth inhibition in assay [5] (setting [7]) was 91% (active); in assay [5] (setting [8]), 89% (active); in assay [5] (at 50.0 µM) it was 80.8% (active); in assay [6] (setting [7]), 84% (active); in assay [6] (setting [8]), 90% (active); in assay [6] (at 50.0 µM), 66.5%.

Turning to `Cc1ccc2cccc(N)c2c1`, the growth inhibition in assay [1] (setting [7]) was 1%; in assay [1] (setting [8]), 2%; in assay [1] (at 50.0 µM), -12.4%; in assay [2] (setting [7]) it was 3%; in assay [2] (setting [8]), 9%; in assay [2] (at 50.0 µM), -2.2%. Also, the growth inhibition in assay [3] (setting [7]) was 2%; in assay [3] (setting [8]), 4%; in assay [3] (at 50.0 µM) it was -21.8%; in assay [4] (setting [7]), 1%; in assay [4] (setting [8]), -9%; in assay [4] (at 50.0 µM), 46.4%. Moreover, the growth inhibition in assay [5] (setting [7]) is 8%; in assay [5] (setting [8]) it was 12%; in assay [5] (at 50.0 µM) it was -5.15%; in assay [6] (setting [7]) it was 2%; in assay [6] (setting [8]) it was 8%; in assay [6] (at 50.0 µM), 44.9%.

As to `Oc1cc(-[n+]2ccc3ccccc3c2)c(O)c2ccccc12`, the growth inhibition in assay [1] (setting [7]) is 10%; in assay [1] (setting [8]), 70% (active); in assay [1] (at 50.0 µM), 44.2%; in assay [2] (setting [7]), -1%; in assay [2] (setting [8]) it was 27%; in assay [2] (at 50.0 µM), 39.2%. Also, the growth inhibition in assay [3] (setting [7]) was 11%; in assay [3] (setting [8]), 45%; in assay [3] (at 50.0 µM), 15.6%; in assay [4] (setting [7]), -4%; in assay [4] (setting [8]), -10%; in assay [4] (at 50.0 µM) it was -20.8%. The growth inhibition was 24% in assay [5] (setting [7]); 72% (active) in assay [5] (setting [8]); 64.5% in assay [5] (at 50.0 µM); 16% in assay [6] (setting [7]); 46% in assay [6] (setting [8]); 54.1% in assay [6] (at 50.0 µM).

Take `Oc1ccc(C2Oc3ccccc3C=C2c2ccccc2)cc1` (stereo not given): the growth inhibition in assay [1] (setting [7]) is 51%; in assay [1] (setting [8]), 98% (active); in assay [1] (at 50.0 µM) it was -10.4%; in assay [2] (setting [7]), 58%; in assay [2] (setting [8]) it was 99% (active); in assay [2] (at 50.0 µM), -25.8%. Moreover, the growth inhibition is 61% in assay [3] (setting [7]); 99% (active) in assay [3] (setting [8]); -5.2% in assay [3] (at 50.0 µM); 15% in assay [4] (setting [7]); 99% (active) in assay [4] (setting [8]); -14.8% in assay [4] (at 50.0 µM). Moreover, the growth inhibition in assay [5] (setting [7]) is 13%; in assay [5] (setting [8]), 99% (active); in assay [5] (at 50.0 µM), -1.25%; in assay [6] (setting [7]), 81% (active); in assay [6] (setting [8]) it was 98% (active); in assay [6] (at 50.0 µM), -7.45%.
